From PubChem BioAssay (EPA / NIEHS)
Inconclusive results are not listed. Activity calls are given as the source filed them. Rule for the calls: active = hit-call score of the fitted dose curve at least 0.9, where 1 is the maximum; inconclusive = response in the unintended direction; inactive = score below 0.9.

Each compound was assayed against Oxysterols receptor LXR-alpha (Homo sapiens) (UniProt Q13133) (assay: ATG_LXRa_TRANS: Attagene TRANS-FACTORIAL HepG2 Assay for human Liver X Receptor alpha (LXRa) (AID 2282980)). Conditions: HepG2 Attagene TRANS reporter, LXRa transactivation.
Outline: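 Transient HepG2 transfectants, 24 h dosing, RT-PCR/CE mRNA reporter quantitation; gain-of-signal vs DMSO.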

Chain of Oxysterols receptor LXR-alpha (Homo sapiens) (Q13133 whole entry, looked up): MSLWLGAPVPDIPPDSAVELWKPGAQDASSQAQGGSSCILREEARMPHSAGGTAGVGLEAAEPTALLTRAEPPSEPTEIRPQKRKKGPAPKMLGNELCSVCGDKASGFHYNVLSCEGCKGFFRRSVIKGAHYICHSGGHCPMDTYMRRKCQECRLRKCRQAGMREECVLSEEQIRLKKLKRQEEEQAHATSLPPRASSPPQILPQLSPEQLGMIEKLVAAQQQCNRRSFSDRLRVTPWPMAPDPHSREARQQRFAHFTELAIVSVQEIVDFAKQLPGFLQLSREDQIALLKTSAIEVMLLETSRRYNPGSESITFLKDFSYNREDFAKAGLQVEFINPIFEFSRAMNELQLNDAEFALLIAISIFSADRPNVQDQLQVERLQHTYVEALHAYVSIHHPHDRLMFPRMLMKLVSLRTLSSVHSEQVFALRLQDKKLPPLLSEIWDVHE

Compound | outcome | AC50
C=CC(C)C#N (centres undefined) | inactive | –
CCOC(=O)[C@@H](C)Oc1ccc(Oc2nc3ccc(Cl)cc3o2)cc1 | inactive | –
CC(C)(C)OC(=O)c1ccc(O)cc1 | inactive | –
COc1cc(Cl)c(OC)cc1N | inactive | –
CN(C)CCOc1ccc(/C(=C(/CCCl)c2ccccc2)c2ccccc2)cc1 | inactive | –
O=[N+]([O-])c1ccc(O)cc1C(F)(F)F | inactive | –
CCOC(=O)CC(C)O (centres undefined) | inactive | –
COC(=O)c1ccc(OC)cc1 | inactive | –
CCC(Cl)C(Cl)C(Cl)CC(Cl)C(Cl)C(C)Cl (centres undefined) | inactive | –
COC(C)(C)CC(C)=O | inactive | –
CC(=O)O[C@H]1C[C@@H]2CC[C@@]1(C)C2(C)C | inactive | –
O=C(Nc1ccc2c(c1)Cc1ccccc1-2)C(F)(F)F | inactive | –
CC(=O)O[C@@H]1C[C@@H]2CC[C@@]1(C)C2(C)C | inactive | –
CCCCCCCCSCCO | inactive | –
CCCCCCC(O)CCCCCCCCCCC(=O)O (centres undefined) | inactive | –
CC1C2CC(CC2C2CCCC(O)C2)C1(C)C (centres undefined) | – | 33.4 µM (active)
CCCCCCCCCCCC(=O)OC[C@@H](O)[C@H]1OC[C@H](O)[C@H]1O | inactive | –

Compound | outcome | AC50
CCc1cc(C(C)(C)C)c(O)c(C(C)(C)C)c1 | inactive | –
C=CC(C)(O)CCC=C(C)C (centres undefined) | inactive | –
CCOC(=O)CN | inactive | –
CCc1cc(Cc2cc(CC)cc(C(C)(C)C)c2O)c(O)c(C(C)(C)C)c1 | inactive | –
CC1(C)C(=O)N(Cl)C(=O)N1Br | inactive | –
Cc1cc(=O)oc2cc(N(C)C)ccc12 | inactive | –
CSc1c(Cl)c(Cl)c(Cl)c(Cl)c1Cl | inactive | –
C=C1CC[C@H](O)C/C1=C/C=C1\CCC[C@]2(C)[C@@H]([C@H](C)/C=C/[C@H](C)C(C)C)CC[C@@H]12 | inactive | –
IC(I)I | inactive | –
CC1(C)O[C@@H]2C[C@H]3[C@@H]4CCC5=CC(=O)C=C[C@]5(C)[C@@]4(F)[C@@H](O)C[C@]3(C)[C@]2(C(=O)CO)O1 | inactive | –
O=C(Nc1ccc([N+](=O)[O-])cc1)Nc1ccc([N+](=O)[O-])cc1 (tested in a mixture with another compound) | inactive | –
Cc1ccc(S(=O)(=O)Oc2ccc(N=Nc3ccc(-c4ccc(N=Nc5c(O)ccc6cc(S(=O)(=O)O)cc(S(=O)(=O)O)c56)c(C)c4)cc3C)cc2)cc1 | inactive | –
CCCCCCCCCCCCN1CCCCCC1=O | inactive | –
CC1(C)C2=CCCC(C)(C)[C@]23CC[C@H]1C3 | inactive | –
CCCCCCC(C)Nc1ccc(Nc2ccccc2)cc1 (centres undefined) | inactive | –
CCOC(=O)c1ccc(N)cc1 | inactive | –
CC(C=O)Cc1ccc(C(C)(C)C)cc1 (centres undefined) | inactive | –
